Reference: PubChem BioAssay (NCI)
The panel holds about 83,000 compounds, 20% with a hit somewhere; the sample as a whole holds those more often.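 Interpretation: 100, growth as untreated; towards 0, rising growth inhibition; 0, no net growth; 0 to -100, cell death. Compounds scoring below 10 were considered active.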 Activity calls are given as the source filed them.

Legend:
Assay in all cases: NCI-60 one-dose screen, 48 h (100 = growth as untreated, 0 = no growth, -100 = all killed)
NCI-H23 lung = conditions: 10 µM unless noted
NCI-H226 lung = conditions: 10 µM unless noted
NCI-H322M lung = conditions: 10 µM unless noted
HOP-62 NSCLC = conditions: 10 µM unless noted
NCI-H460 lung = conditions: 10 µM unless noted
NCI-H522 lung = conditions: 10 µM unless noted
A549/ATCC NSCLC = conditions: 10 µM unless noted
786-0 renal = conditions: 10 µM unless noted
COLO 205 colon = conditions: 10 µM unless noted
DU-145 prostate = conditions: 10 µM unless noted
K-562 leukemia = conditions: 10 µM unless noted
MALME-3M melanoma = conditions: 10 µM unless noted
MDA-MB-231 breast = conditions: 10 µM unless noted
RXF 393 renal = conditions: 10 µM unless noted
SF-268 CNS = conditions: 10 µM unless noted
SF-295 CNS = conditions: 10 µM unless noted
SF-539 CNS = conditions: 10 µM unless noted
UACC-257 melanoma = conditions: 10 µM unless noted
M14 melanoma = conditions: 10 µM unless noted
HOP-92 NSCLC = conditions: 10 µM

Measured: growth

c1n[nH]cc1-c1nc2ccc3[nH]ncc3c2c2c1CCCC2
active: NCI-H460 lung 9.2% | NCI-H522 lung 2.99% | COLO 205 colon 8.98% | RXF 393 renal -51.4% | M14 melanoma 7.13%
inactive: NCI-H23 lung 19% | NCI-H226 lung 29.1% | NCI-H322M lung 31.1% | HOP-62 NSCLC 14.7% | A549/ATCC NSCLC 15.7% | 786-0 renal 16.9% | DU-145 prostate 20.4% | K-562 leukemia 33.9% | MALME-3M melanoma 11.5% | MDA-MB-231 breast 49.1% | SF-268 CNS 27% | SF-295 CNS 29.5% | SF-539 CNS 11% | UACC-257 melanoma 37.1%

COc1ccc(/C=C/C(=O)c2cc(S(N)(=O)=O)c(OC)cc2OC)cc1
inactive: NCI-H23 lung 74.7% | NCI-H226 lung 100% | NCI-H322M lung 77.2% | HOP-62 NSCLC 83% | NCI-H460 lung 69.8% | NCI-H522 lung 78% | A549/ATCC NSCLC 84.3% | 786-0 renal 88.1% | COLO 205 colon 92.6% | DU-145 prostate 17.3% | K-562 leukemia 26.1% | MALME-3M melanoma 98% | MDA-MB-231 breast 64.6% | RXF 393 renal 40.1% | SF-268 CNS 80.7% | SF-295 CNS 93.2% | SF-539 CNS 76.4% | UACC-257 melanoma 87.9% | M14 melanoma 84.3%

Cc1ccc(CSc2nc(-c3ccc(Cl)cc3)c(C#N)c(N3CCOCC3)n2)cc1
inactive: NCI-H23 lung 95% | NCI-H226 lung 94.4% | NCI-H322M lung 103% | HOP-62 NSCLC 110% | NCI-H460 lung 96.2% | NCI-H522 lung 78.4% | A549/ATCC NSCLC 91.8% | 786-0 renal 87.5% | COLO 205 colon 125% | DU-145 prostate 105% | K-562 leukemia 91.5% | MALME-3M melanoma 108% | MDA-MB-231 breast 98.9% | RXF 393 renal 88.3% | SF-268 CNS 95.5% | SF-295 CNS 98.6% | SF-539 CNS 99.1% | UACC-257 melanoma 97.6% | M14 melanoma 98%

NS(=O)(=O)c1ccc(Nc2nc(SCC(=O)c3ccc(Cl)cc3)nc3c2CCCC3)cc1
inactive: NCI-H23 lung 53.9% | NCI-H226 lung 56.6% | NCI-H322M lung 87% | HOP-62 NSCLC 70% | NCI-H460 lung 21% | NCI-H522 lung 67.7% | A549/ATCC NSCLC 38.9% | 786-0 renal 84.7% | COLO 205 colon 46% | DU-145 prostate 41.1% | K-562 leukemia 27.9% | MALME-3M melanoma 66.6% | MDA-MB-231 breast 49.6% | RXF 393 renal 35.6% | SF-268 CNS 62.2% | SF-295 CNS 50.3% | SF-539 CNS 62.3% | UACC-257 melanoma 62.3% | M14 melanoma 59.6%

COc1ccc([C@@H]2c3[nH]c4ccccc4c3C[C@H]3C(=O)N(C4CCN(CC5CCCCC5)CC4)CC(=O)N23)c(OC)c1
inactive: NCI-H23 lung 93.3% | NCI-H226 lung 74.1% | NCI-H322M lung 90.3% | HOP-62 NSCLC 72.9% | NCI-H460 lung 82.5% | NCI-H522 lung 85.2% | A549/ATCC NSCLC 72.2% | 786-0 renal 70.5% | COLO 205 colon 51.2% | DU-145 prostate 80.8% | K-562 leukemia 22% | MALME-3M melanoma 95.7% | MDA-MB-231 breast 75.5% | RXF 393 renal 28.7% | SF-268 CNS 67.2% | SF-295 CNS 98.6% | SF-539 CNS 78.6% | UACC-257 melanoma 84.8%

CCN1CCN(Cc2ccc(C(=O)Nc3ccc(C)c(Oc4ccc(-c5[nH]nc6ncnc(N)c56)cc4)c3)cc2C(F)(F)F)CC1
active: K-562 leukemia 3.44%
inactive: NCI-H23 lung 93.2% | NCI-H226 lung 85.8% | NCI-H322M lung 99% | HOP-62 NSCLC 103% | NCI-H460 lung 106% | NCI-H522 lung 101% | A549/ATCC NSCLC 96.6% | 786-0 renal 69.4% | COLO 205 colon 56.7% | DU-145 prostate 98.6% | MALME-3M melanoma 22.8% | MDA-MB-231 breast 82.7% | RXF 393 renal 44.3% | SF-268 CNS 90.5% | SF-295 CNS 78.8% | SF-539 CNS 55.6% | UACC-257 melanoma 71.9%

C[C@H](CCC(=O)NCc1ccc(C(=O)Nc2ccccc2N)cc1)[C@H]1CC[C@H]2[C@@H]3[C@@H](O)C[C@@H]4C[C@H](O)CC[C@]4(C)[C@H]3CC[C@]12C
inactive: NCI-H23 lung 66.7% | NCI-H226 lung 57.1% | NCI-H322M lung 79% | HOP-62 NSCLC 58.3% | NCI-H460 lung 60.8% | NCI-H522 lung 37.8% | A549/ATCC NSCLC 90.3% | 786-0 renal 71.4% | COLO 205 colon 65.2% | DU-145 prostate 84.1% | K-562 leukemia 30.6% | MALME-3M melanoma 45% | MDA-MB-231 breast 49.2% | RXF 393 renal 55.3% | SF-268 CNS 52.6% | SF-295 CNS 69.1% | SF-539 CNS 55.6% | UACC-257 melanoma 63.7%

COc1cc2oc(-c3cccc(N)c3)cc(=O)c2c(OC)c1OC
inactive: NCI-H23 lung 110% | NCI-H226 lung 99.9% | NCI-H322M lung 102% | HOP-62 NSCLC 115% | NCI-H460 lung 106% | NCI-H522 lung 97.4% | A549/ATCC NSCLC 101% | 786-0 renal 94.1% | COLO 205 colon 126% | DU-145 prostate 108% | K-562 leukemia 107% | MALME-3M melanoma 101% | MDA-MB-231 breast 100% | RXF 393 renal 117% | SF-268 CNS 104% | SF-295 CNS 93.4% | SF-539 CNS 99.6% | UACC-257 melanoma 119% | M14 melanoma 111%

CC1(C)CC[C@]2(C(=O)O)CC[C@]3(C)C(=CC[C@@H]4[C@@]5(C)CC/C(=N\OCCC#N)C(C)(C)[C@@H]5CC[C@]43C)[C@@H]2C1
inactive: NCI-H23 lung 98% | NCI-H226 lung 98% | NCI-H322M lung 111% | HOP-62 NSCLC 79.2% | NCI-H460 lung 93.7% | HOP-92 NSCLC 123% | A549/ATCC NSCLC 93.7% | 786-0 renal 80.8% | DU-145 prostate 91.8% | K-562 leukemia 109% | MALME-3M melanoma 117% | MDA-MB-231 breast 93% | RXF 393 renal 66.6% | SF-268 CNS 84.6% | SF-295 CNS 102% | SF-539 CNS 99.2% | UACC-257 melanoma 108% | M14 melanoma 98.2%

O=C(Nc1ccc2c(ccn2Cc2ccccn2)c1)c1ccnnc1
inactive: NCI-H23 lung 94.6% | NCI-H226 lung 87.3% | NCI-H322M lung 98.5% | HOP-62 NSCLC 76.4% | NCI-H460 lung 104% | HOP-92 NSCLC 87.6% | A549/ATCC NSCLC 91.4% | 786-0 renal 86% | COLO 205 colon 110% | DU-145 prostate 89.1% | K-562 leukemia 99.6% | MALME-3M melanoma 103% | MDA-MB-231 breast 71.1% | RXF 393 renal 59.3% | SF-268 CNS 81.9% | SF-295 CNS 94.7% | SF-539 CNS 97.7% | UACC-257 melanoma 106% | M14 melanoma 99.7%

O=C(O)c1cn(C2CC2)c2cc(N3CCN(C(=O)CN4C(=O)CSC4=O)CC3)c(F)cc2c1=O
inactive: NCI-H23 lung 103% | NCI-H226 lung 101% | NCI-H322M lung 101% | HOP-62 NSCLC 75.8% | NCI-H460 lung 107% | HOP-92 NSCLC 104% | A549/ATCC NSCLC 93.5% | 786-0 renal 94.1% | COLO 205 colon 113% | DU-145 prostate 90.5% | K-562 leukemia 102% | MALME-3M melanoma 103% | MDA-MB-231 breast 81.2% | RXF 393 renal 61.7% | SF-268 CNS 83.5% | SF-295 CNS 106% | SF-539 CNS 88.5% | UACC-257 melanoma 107% | M14 melanoma 108%

Cc1cc(C)n(C(=O)c2sc(=S)n(-c3ccccc3)c2N=Nc2c(N)n[nH]c2N)n1
inactive: NCI-H23 lung 104% | NCI-H226 lung 102% | NCI-H322M lung 101% | HOP-62 NSCLC 103% | NCI-H460 lung 108% | NCI-H522 lung 93.2% | A549/ATCC NSCLC 102% | 786-0 renal 111% | COLO 205 colon 109% | DU-145 prostate 110% | K-562 leukemia 105% | MALME-3M melanoma 73.9% | MDA-MB-231 breast 89.2% | RXF 393 renal 116% | SF-268 CNS 104% | SF-295 CNS 104% | SF-539 CNS 99.1% | UACC-257 melanoma 106%

N#Cc1cccc(/C(N)=N/C(N)=N/c2nc3ccccc3s2)c1
inactive: NCI-H23 lung 27.7% | NCI-H226 lung 72% | NCI-H322M lung 48.5% | HOP-62 NSCLC 45% | NCI-H460 lung 22% | A549/ATCC NSCLC 60.8% | 786-0 renal 46% | COLO 205 colon 17.4% | DU-145 prostate 17.5% | K-562 leukemia 12.7% | MALME-3M melanoma 59.3% | MDA-MB-231 breast 37.3% | RXF 393 renal 13% | SF-268 CNS 56.5% | UACC-257 melanoma 90.6% | M14 melanoma 20.8%
active: NCI-H522 lung 3.75% | SF-295 CNS 1.87% | SF-539 CNS 4.08%

CC1(C)[C@@H](O)CC[C@]2(C)[C@H]3CC[C@@H]4[C@H]5[C@H](C(=O)/C=C\c6ccncc6)CC[C@]5(O)CC[C@@]4(C)[C@]3(C)CC[C@@H]12
inactive: NCI-H23 lung 49.2% | NCI-H226 lung 27.8% | NCI-H322M lung 93.4% | HOP-62 NSCLC 89.9% | NCI-H460 lung 62.9% | HOP-92 NSCLC 91.9% | A549/ATCC NSCLC 71.5% | 786-0 renal 35.3% | COLO 205 colon 91% | DU-145 prostate 38% | MALME-3M melanoma 94.3% | SF-268 CNS 50.2% | SF-295 CNS 93.3% | SF-539 CNS 37.9% | UACC-257 melanoma 72.8% | M14 melanoma 67.4%
active: K-562 leukemia 9.43% | MDA-MB-231 breast -8.43% | RXF 393 renal -13.7%

COc1cc(-c2nn(C(C)(C)C)cc2-c2ccnc(NCCCNS(=O)(=O)c3ccc(Cl)cc3)n2)ccc1Cl
inactive: NCI-H23 lung 73% | NCI-H226 lung 53.8% | NCI-H322M lung 78.2% | HOP-62 NSCLC 61.7% | NCI-H460 lung 55.1% | HOP-92 NSCLC 48.6% | A549/ATCC NSCLC 36.3% | 786-0 renal 69% | DU-145 prostate 60.5% | K-562 leukemia 33.5% | MALME-3M melanoma 87.9% | MDA-MB-231 breast 55.5% | SF-268 CNS 44.1% | SF-295 CNS 59.6% | SF-539 CNS 84.4% | UACC-257 melanoma 82.1% | M14 melanoma 76.8%
active: RXF 393 renal 4.9%
